Active and inactive are the calls of the source.
Legend:
[1] = E. coli DRC41 culture turbidity changes, primary screen, E. coli filamentation inducer project, strain DRC41, OD650, 48 h (AID 1152);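 note: E. coli MC1000 strain DRC41 lacking acrAB efflux pump and sulA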; conditions: E. coli DRC41 (acrAB sulA), higher = more signal, called active from +8 up or from −8 down
[2] = small-molecule binders of probe aLefty1, primary screen, biochemical, small-molecule microarray, 635/667 nm fluorescence (AID 1153); conditions: higher = more signal;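 note: score merges spot fluorescence with signal-to-noise ratio from the scanned slide images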
[3] = PSAC antagonists in infected red cells, primary screen, cell-based, P. falciparum Indochina, OD700, 1 h (AID 1154); conditions: P. falciparum Indochina infected RBC osmotic lysis, higher = more signal, called active from +8 up or from −8 down
[4] = PSAC antagonists in infected red cells, primary screen, cell-based, P. falciparum Indochina, OD700, 2 h (AID 1155);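 note: lysis reports solute entry through the parasite surface anion channel PSAC; channel blockers reduce lysis of infected cells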; conditions: P. falciparum Indochina infected erythrocytes, osmotic lysis OD700; higher = more signal, called active from +8 up or from −8 down
[5] = osmotic lysis modulators in infected erythrocytes, primary screen, PSAC antagonist project, cell-based, P. falciparum Indochina, OD700, 3 h (AID 1156); conditions: higher = more signal, called active from +8 up or from −8 down
[6] = PSAC antagonists in infected red cells, primary screen, cell-based, P. falciparum Indochina, OD700, 18 h (AID 1157); conditions: P. falciparum Indochina infected erythrocytes, osmotic lysis OD700, 18 h; higher = more signal, called active from +8 up or from −8 down
[7] = modulators of S6 phosphorylation in cells, primary screen, cell-based, A549, cytoblot, luminescence, serum-stimulated (AID 1158); conditions: A549 phospho-S6 cytoblot, 5 h, higher = more signal;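 note: serum-stimulated A549 lung adenocarcinoma cells; signal is phosphorylated S6 detected by cytoblot immunostaining with HRP secondary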
[8] = target: NADPH oxidase 2 (Homo sapiens) (UniProt P04839); experiment: NOX2-dependent H2O2 signal modulators, primary screen, NOX inhibitor project, cell-based, HEK293-NOX2, PMA-stimulated, Amplex Red fluorescence (AID 1159); conditions: 45 min, higher = more signal, called active from +8 up or from −8 down; note: test concentration not given here
[9] = target: NADPH oxidase 4 (Homo sapiens) (UniProt Q9NPH5); experiment: NOX4-dependent H2O2 signal modulators, primary screen, NOX inhibitor project, cell-based, HEK293-NOX4, tetracycline-induced, Amplex Red fluorescence (AID 1160); conditions: 45 min, higher = more signal, called active from +8 up or from −8 down
[10] = target: NADPH oxidase 5 (Homo sapiens) (UniProt Q96PH1); experiment: NOX5-dependent H2O2 signal modulators, primary screen, NOX inhibitor project, cell-based, HEK293-NOX5, Amplex Red fluorescence (AID 1161); conditions: HEK293-NOX5, ionomycin, 45 min, higher = more signal
[11] = A549 cell viability effects, profiling panel, calcein-AM fluorescence, 48 h, basal (AID 1162); conditions: higher = more signal; note: test concentration not given here
[12] = adipocyte viability effects, profiling panel, cell-based, 3T3-L1 adipocytes, calcein-AM fluorescence, 48 h, basal (AID 1163); conditions: 3T3-L1 adipocytes viability, higher = more signal; note: test concentration not given here
[13] = HepG2 cell viability effects, profiling panel, calcein-AM fluorescence, 48 h, basal (AID 1164); conditions: higher = more signal; note: test concentration not given here
[14] = MM1S cell viability effects, profiling panel, calcein-AM fluorescence, 48 h, basal (AID 1165); conditions: higher = more signal;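 note: viability of MM1S multiple myeloma cells under basal unstimulated conditions; test concentration not given here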
[15] = basal RPMI8226 viability, no added stimulus, profiling panel, cell-based, calcein-AM fluorescence, 48 h, PK04 Diversity Set (AID 1166); conditions: RPMI8226 myeloma viability, higher = more signal;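 note: cells grown under basal conditions without added stimulus; test concentration not given here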
[16] = basal HepG2 mitochondrial membrane potential changes, profiling panel, cell-based, JC-1 fluorescence, 24 h, 100 nL compound (AID 1167); conditions: higher = more signal; note: test concentration not given here
[17] = basal 3T3-L1 adipocyte mitochondrial potential changes, profiling panel, cell-based, JC-1 fluorescence, 3T3-L1 adipocytes, 24 h, 100 nL compound (AID 1168); conditions: JC-1 mitochondrial fluorescence, higher = more signal, called active from +8 up or from −8 down; note: test concentration not given here
[18] = basal RPMI8226 mitochondrial membrane potential changes, profiling panel, cell-based, JC-1 fluorescence, 24 h, 100 nL compound (AID 1169); conditions: RPMI8226 myeloma, JC-1 mitochondrial potential fluorescence, higher = more signal; note: test concentration not given here
[19] = basal MM1S mitochondrial membrane potential changes, profiling panel, cell-based, JC-1 fluorescence, 24 h, 100 nL compound (AID 1170); conditions: higher = more signal; note: test concentration not given here
[20] = A549 lung cancer cell viability effects, profiling panel, resazurin fluorescence, 24 h, PK04 Diversity Set (AID 1171); conditions: higher = more signal, called active from +8 up or from −8 down; note: test concentration not given here

NADPH oxidase 4 (Homo sapiens), sequence (Q9NPH5 whole entry, looked up): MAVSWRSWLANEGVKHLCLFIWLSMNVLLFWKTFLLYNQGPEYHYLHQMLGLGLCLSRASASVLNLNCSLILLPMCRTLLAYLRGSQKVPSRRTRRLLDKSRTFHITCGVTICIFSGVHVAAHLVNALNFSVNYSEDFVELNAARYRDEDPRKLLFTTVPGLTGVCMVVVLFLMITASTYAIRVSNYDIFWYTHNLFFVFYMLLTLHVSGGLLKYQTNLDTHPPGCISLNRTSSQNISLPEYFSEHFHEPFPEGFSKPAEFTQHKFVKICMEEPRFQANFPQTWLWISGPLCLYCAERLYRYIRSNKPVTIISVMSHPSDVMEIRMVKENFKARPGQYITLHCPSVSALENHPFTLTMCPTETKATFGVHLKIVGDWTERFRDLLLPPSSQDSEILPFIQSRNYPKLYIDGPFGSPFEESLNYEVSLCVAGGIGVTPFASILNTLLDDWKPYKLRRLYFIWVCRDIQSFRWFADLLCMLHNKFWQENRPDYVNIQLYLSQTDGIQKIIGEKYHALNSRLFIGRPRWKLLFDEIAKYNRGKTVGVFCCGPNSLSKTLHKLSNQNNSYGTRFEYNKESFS
NADPH oxidase 5 (Homo sapiens), sequence (Q96PH1 whole entry, looked up): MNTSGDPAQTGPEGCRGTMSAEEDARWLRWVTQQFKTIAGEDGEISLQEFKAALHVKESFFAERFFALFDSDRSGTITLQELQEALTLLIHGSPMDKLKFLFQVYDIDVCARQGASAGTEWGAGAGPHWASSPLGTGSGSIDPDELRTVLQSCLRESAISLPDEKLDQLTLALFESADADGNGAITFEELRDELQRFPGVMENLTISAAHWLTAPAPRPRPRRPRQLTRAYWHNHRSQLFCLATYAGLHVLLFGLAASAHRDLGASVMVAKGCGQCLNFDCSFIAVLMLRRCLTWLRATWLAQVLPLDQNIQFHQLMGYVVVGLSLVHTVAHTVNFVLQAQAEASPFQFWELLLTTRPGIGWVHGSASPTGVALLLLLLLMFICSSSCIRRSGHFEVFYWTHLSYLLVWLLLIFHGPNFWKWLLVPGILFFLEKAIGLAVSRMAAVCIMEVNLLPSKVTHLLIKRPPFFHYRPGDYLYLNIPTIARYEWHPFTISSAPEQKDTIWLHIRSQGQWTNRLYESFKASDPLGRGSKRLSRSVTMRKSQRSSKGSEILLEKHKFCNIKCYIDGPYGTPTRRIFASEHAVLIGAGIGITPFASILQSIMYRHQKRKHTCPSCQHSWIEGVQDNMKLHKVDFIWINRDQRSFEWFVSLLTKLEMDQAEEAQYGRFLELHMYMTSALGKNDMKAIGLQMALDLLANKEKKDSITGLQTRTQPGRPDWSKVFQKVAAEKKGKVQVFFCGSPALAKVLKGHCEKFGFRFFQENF
NADPH oxidase 2 (Homo sapiens), sequence (P04839 whole entry, looked up): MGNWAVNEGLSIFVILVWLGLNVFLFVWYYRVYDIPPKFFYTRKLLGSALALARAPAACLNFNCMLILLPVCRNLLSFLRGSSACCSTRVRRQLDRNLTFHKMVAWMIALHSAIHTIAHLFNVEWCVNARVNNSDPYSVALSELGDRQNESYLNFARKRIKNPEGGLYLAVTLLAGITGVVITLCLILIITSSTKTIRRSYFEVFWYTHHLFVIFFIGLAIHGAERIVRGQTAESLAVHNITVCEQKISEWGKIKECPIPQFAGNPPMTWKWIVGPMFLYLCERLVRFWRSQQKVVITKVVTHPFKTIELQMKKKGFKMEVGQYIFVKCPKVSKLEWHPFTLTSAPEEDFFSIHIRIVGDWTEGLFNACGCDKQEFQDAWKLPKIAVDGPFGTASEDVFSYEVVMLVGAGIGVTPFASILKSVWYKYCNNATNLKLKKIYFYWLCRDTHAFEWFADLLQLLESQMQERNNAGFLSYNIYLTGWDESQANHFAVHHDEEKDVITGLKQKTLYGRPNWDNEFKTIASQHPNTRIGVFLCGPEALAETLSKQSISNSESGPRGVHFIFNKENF

SMILES | z-score [1] | composite z-score [2] | z-score [3] | z-score [4] | z-score [5] | z-score [6] | z-score [7] | z-score [8] | z-score [9] | z-score [10] | z-score [11] | z-score [12] | z-score [13] | z-score [14] | z-score [15] | z-score [16] | z-score [17] | z-score [18] | z-score [19] | z-score [20]
COC(=O)[C@@H]1CCCN1C(=O)[C@@H](C)CO | -0.926 (inactive) | -0.147 | 0.34 (inactive) | -0.603 (inactive) | 0.864 (inactive) | -1.69 (inactive) | 1.4 | -0.366 (inactive) | -0.739 (inactive) | -1.15 | 0.0364 | 0.512 | -0.52 | -2.77 | -0.57 | -0.952 | 0.514 (inactive) | -0.157 | -1.32 | -1.14 (inactive)
O=C1CCCC2OC12C(O)CCc1ccccc1 (stereo not given) | 0.508 (inactive) | -0.541 | -0.272 (inactive) | -0.521 (inactive) | -0.0749 (inactive) | -0.169 (inactive) | 0.172 | 0.504 (inactive) | -0.142 (inactive) | 0.0429 | -0.202 | -0.0344 | -0.229 | 0.561 | -0.908 | 0.287 | 0.279 (inactive) | -0.278 | 0.353 | -0.81 (inactive)
CC(=O)OC[C@H]1O[C@H](C#CCCCc2ccccc2)C=C[C@@H]1OC(C)=O | -0.802 (inactive) | -0.0536 | 3.35 (inactive) | 0.23 (inactive) | -0.213 (inactive) | 0.148 (inactive) | -0.0744 | -1.19 (inactive) | 0.903 (inactive) | 0.839 | -0.442 | -0.0563 | -2.26 | -3.51 | -3.61 | -1.12 | 0.288 (inactive) | -0.861 | -2.26 | 0.899 (inactive)
CC(C)[C@@H](OCc1ccccc1)[C@H](C)C=NO[C@H](C)c1cn([C@H](CO)Cc2ccccc2)nn1 | -0.489 (inactive) | -0.448 | -0.146 (inactive) | -1.75 (inactive) | -0.525 (inactive) | -2.28 (inactive) | 1.99 | -2.23 (inactive) | -0.147 (inactive) | -1.41 | -0.22 | 0.315 | 0.235 | -0.192 | 0.153 | -1.15 | 0.629 (inactive) | 0.339 | 0.115 | -1.02 (inactive)
C[C@@H]1C=CCC(=O)OC[C@H](C)C(=O)N[C@@H](C)C(=O)OC1 | 0.811 (inactive) | -0.0104 | 0.378 (inactive) | 0.371 (inactive) | 0.623 (inactive) | 0.342 (inactive) | -0.276 | -0.727 (inactive) | 0.527 (inactive) | 0.619 | 0.195 | -0.112 | -0.532 | -0.131 | -0.275 | 0.391 | -0.871 (inactive) | -0.0436 | -1.26 | 0.156 (inactive)
O=C1CCCC=C1C(O)CCOCc1ccccc1 (stereo not given) | -1.7 (inactive) | -0.342 | 0.427 (inactive) | -0.127 (inactive) | 0.452 (inactive) | -0.118 (inactive) | -0.235 | 1.18 (inactive) | 0.45 (inactive) | -0.00615 | -0.43 | 0.0411 | -0.457 | -1.42 | 0.452 | -0.667 | 0.0503 (inactive) | 0.215 | 0.527 | -0.323 (inactive)
CC(C)=CCCC(C)=CCON=C1[C@H]2CCn3c(=O)n(Cc4cc5c(cc4Cl)OCO5)c(=O)n3[C@H]2[C@H](O)[C@@H]2O[C@H]12 | -0.939 (inactive) | -0.0559 | 1.34 (inactive) | 0.722 (inactive) | 0.555 (inactive) | 0.38 (inactive) | 0.181 | 0.594 (inactive) | -1.12 (inactive) | -0.711 | -0.305 | 0.123 | 0.42 | -0.918 | -0.497 | -0.298 | -0.992 (inactive) | -0.702 | 1.17 | -0.386 (inactive)
O=C1NC(=O)C2C1C=CC(C(O)Cc1ccccc1)N2Nc1ccccn1 (stereo not given) | 0.79 (inactive) | 0.165 | 0.541 (inactive) | -0.67 (inactive) | -0.255 (inactive) | -0.422 (inactive) | 0.91 | -1.58 (inactive) | -2.54 (inactive) | -1.8 | 0.379 | -0.949 | 1.16 | -0.171 | -0.87 | 0.0266 | 0.272 (inactive) | 0.477 | -0.684 | -1.22 (inactive)
COC(=O)CC1OC1[C@H](C)[C@@H](OC)C(C)C (stereo not given in full) | 0.547 (inactive) | -0.0186 | 2.66 (inactive) | -0.0353 (inactive) | -0.324 (inactive) | -0.146 (inactive) | 0.0023 | -1.33 (inactive) | -1.67 (inactive) | -1.45 | 0.285 | 0.0498 | 1.66 | -3.45 | 0.045 | 1.74 | 0.269 (inactive) | 0.666 | -0.796 | -0.292 (inactive)
CC(C)[C@@H](OCc1ccccc1)[C@H](C)C=NOC[C@@H](C)[C@H](OCc1ccccc1)C(C)C | 0.52 (inactive) | 0.233 | 0.641 (inactive) | 0.369 (inactive) | -0.423 (inactive) | -0.222 (inactive) | -0.591 | -0.537 (inactive) | -0.184 (inactive) | -0.948 | 0.243 | -0.231 | -0.661 | 0.27 | 0.0507 | -0.245 | -0.149 (inactive) | 0.0367 | -0.0858 | -0.689 (inactive)

Reference: PubChem BioAssay
